Giardia FBPA inh: Giardia lamblia aldolase inhibition; A8B2U2; Potency, µM (top dose mostly 59.6 µM), inactives show at the highest dose activity, negative = inhibition, usual class: inhibitors; AID 2451; purified Giardia FBPA; 0.71% of 290,000 active; note: potency is the fitted concentration of half-maximal effect; nearly all actives have a fitted effect of over 55% in size
Target sequence (A8B2U2 whole entry, looked up): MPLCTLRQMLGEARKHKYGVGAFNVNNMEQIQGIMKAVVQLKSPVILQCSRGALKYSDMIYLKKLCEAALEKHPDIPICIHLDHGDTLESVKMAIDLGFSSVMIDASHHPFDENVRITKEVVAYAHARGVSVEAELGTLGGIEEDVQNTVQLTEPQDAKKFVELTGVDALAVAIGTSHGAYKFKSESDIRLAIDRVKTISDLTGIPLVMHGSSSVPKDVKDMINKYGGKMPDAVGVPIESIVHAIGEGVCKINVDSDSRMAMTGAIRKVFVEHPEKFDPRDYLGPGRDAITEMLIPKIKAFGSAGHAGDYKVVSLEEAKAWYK
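40 nM FBPA preincubated 10 min at RT with compound (up to 57.5 uM final), then substrate plus GAPDH/TPI/NAD/arsenate coupling and diaphorase/resazurin added. Fluorescence read after 20 min at RT, 525/598 nm.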
VACV Venus inh: inhibitors of vaccinia virus (Venus reporter); Vaccinia virus Venus reporter expression, fluorescence; Potency, µM (top dose mostly 36.5 µM), inactives show top-dose activity change, negative = inhibition, hits mostly inhibitors; 0.46% of 330,000 active; AID 720580; calls by dose curve; tested in A549 cells; note: potency is the fitted concentration of half-maximal effect; nearly all actives have a fitted effect of over 30% in size
HCV inh: inhibitors of hepatitis C virus infection; Huh7.5.1 HCVcc-Cre infection, luciferase reporter, 44 h; Potency, µM (series often up to 41.8 µM), for inactives: top-dose activity change, negative = inhibition, most hits filed as inhibitors; 3.4% of 340,000 active; AID 651820; note: potency is the fitted concentration of half-maximal effect
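Antiviral activity was scored by luciferase reporter output from cells infected with HCVcc-Cre (~0.5 moi) in presence of compound, 44 h infection period, cells seeded 1,000/well 4 h prior.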
Vaccinia mCherry: inhibitors of vaccinia virus infection (mCherry reporter signal) | Vaccinia virus mCherry reporter infection, fluorescence | Potency, µM (series often up to 36.5 µM), for the others: at the highest dose activity change, negative = inhibition, usual class: inhibitors | 0.63% of 310,000 active; calls by dose curve; tested in A549 cells; note: potency is the fitted concentration of half-maximal effect; nearly all actives have a fitted effect of over 35% in size
HCMV inh: human cytomegalovirus inhibition; HFF cells, HCMV-luciferase reporter, 72 h; stronger effect = lower value; activity change, negative = inhibition, % at 57.5 µM; 4.5% of 410,000 active; in the data active = activity change below about -60%; inconclusive = no clear call, values can overlap the other calls; inactive = above about -39%
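Cell-based, HFFs, 1000 cells/well, 16 h 37C; cpds in DMSO + HCMV-luc, MOI 1 PFU/cell; 72 h 37C; OneGlo luminescence after 5 min RT; norm. to buffer vs Salinomycin 10uM.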
FMDV antiviral: foot and mouth disease virus antiviral activity; FMDV antiviral cell-based qHTS; Potency, µM (titrated, usually from 57.9 µM), without a hit: top-dose activity change, negative = inhibition, hits mostly inhibitors; 1.2% of 410,000 active; calls by dose curve; tested in HEK293T cells; note: read-out not given here; potency is the fitted concentration of half-maximal effect; nearly all actives have a fitted effect of over 45% in size
An asterisk follows results filed as active; i = inactive; ? = inconclusive; nt = no result shown; ! = repeats disagree; [ ] = dose if it differs, or a comment. In the library only some 7.5% were active in any assay of this set; here they are far more common. Unless noted, calls come from the whole dose curve; as a rule, active = well fitted curve in the direction sought with a large enough effect; inconclusive = small, poorly fitted or top-dose-only effect, or another doubt; inactive = no such curve, though single readings can be large; an effect the other way counts as inactive or inconclusive. % is set by controls: 0 for no effect and ±100 for the full control effect.

SMILES	Giardia FBPA inh	VACV Venus inh	HCV inh	Vaccinia mCherry	HCMV inh	FMDV antiviral
COc1cc(Nc2c3c(nc4ccccc24)CCCC3)cc(OC)c1OC	0%	?	-21%	?	-36	-10%
Cc1ccc(C(=O)Cn2c(=N)n(CCN3CCOCC3)c3ccccc32)cc1	nt	-16%	-18%	?	72	-9%
Cc1cccc(C(=O)Nc2cc3c(cc2N2CCCCC2)n(C)c(=O)n3C)c1	nt	-6%	nt	-8%	19	0%
COC(=O)c1[nH]c2ccc(C)cc2c1NC(=O)CN1CCCC(C)(C)C1	-1%	?	13µM*	-22%[1.46 µM]	?	7%
O=C(NC(=S)Nc1ccccn1)c1ccc(-c2ccccc2)cc1	nt	-29%	?	11µM*	-20	8%
COc1ccccc1C1CC(c2c(-c3ccccc3)c3cc(Cl)ccc3[nH]c2=O)=NN1S(C)(=O)=O (stereo not given)	nt	11µM*	?	11µM*	9	?
Cn1cccc1/C=C1\SC(=Nc2ccccc2)NC1=O	1%	nt	7.9µM*	nt	2	60%
O=C1N=c2ccc([N+](=O)[O-])cc2=C1c1sc(=O)[nH]c1O	?	-4%	21%	i	13	-30%
c1ccc(-c2c(-c3ccccc3)n(Cc3ccco3)c3ncnc(NCCCn4ccnc4)c23)cc1	2%	13µM*	?	?	nt	?
O=C(CCc1nc(-c2cccs2)no1)NCc1ccc(F)cc1Cl	8%	-14%	-3%	i	-63*	-4%
O=C(NCc1cccnc1)c1nc(-c2ccc(C(F)(F)F)cc2)no1	1%	-19%	?	-9%	-61*	-27%
CCC(Oc1ccc2c(=O)c(-c3ccccc3OC)coc2c1)C(=O)OCc1ccccc1 (stereo not given)	4%	-6%	?	i	60	20µM*
CC(=O)NS(=O)(=O)c1ccc(NC(=O)c2cccc(S(=O)(=O)N3CCc4ccccc43)c2)cc1	0%	-9%	-7%	-16%	-23	-3%
CCc1ccc(CNC(=O)c2cc3c(C)nc4ccccc4c3o2)cc1	-1%	?	11µM*	?	-64*	?
COc1cc(C(C)=O)ccc1OCC(O)CN1CCN(c2cc(C)cc(C)c2)CC1 (stereo not given)	-7%	nt	13µM*	nt	12	-30%
ClC(=C\c1ccccc1)/C=N/N1CCN(c2ccccn2)CC1	0%	-9%	17%	?	-70*	12%
CCC(=NCc1ccc2c(c1)OCO2)c1c(O)n(C)c(=O)n(C)c1=O	-1%	nt	?	nt	-66*	?
O=C(c1ccccc1[N+](=O)[O-])N1CC2C3C=CC(C3)C2C1 (stereo not given)	6%	-9%	7%	i	?	3%
COc1cc(/C=N/Nc2nc(C)nc3c2cnn3-c2ccccc2)ccc1O	-5%	?	11µM*	?	-34	-1%
Cc1ccc(N(CCC#N)C(=O)CCl)cc1C	-4%	-20%	10µM*	-7%	-100*	28µM*
COc1ccc(N2CCN(S(=O)(=O)c3cnc[nH]3)CC2)cc1	7%	-17%	19%	i	-24	-4%
Cc1ccc(N(CC(=O)NCCc2ccc(F)cc2)S(=O)(=O)c2ccc(Cl)c([N+](=O)[O-])c2)c(C)c1	-7%	nt	10µM*	nt	-1	?
O=C(c1c[nH]c(C(=O)N2CCN(c3ccccc3F)CC2)c1)c1cccc(Cl)c1Cl	-5%	nt	25µM*	nt	-19	-30%
CCCCNC(=O)C1C(c2ccc(C(F)(F)F)cc2)=Nc2ccccc2N1C(=O)c1ccc2nc(C)[nH]c2c1 (stereo not given)	nt	?	nt	?	-86*	33%
N#CCCOC1(C#CCN2CCCC2)CCCCC1	-14%	nt	?	nt	75	-8%
SMILES	Giardia FBPA inh	VACV Venus inh	HCV inh	Vaccinia mCherry	HCMV inh	FMDV antiviral
CC(C)Cn1c(=O)c(C(=O)Nc2ccccc2S(N)(=O)=O)c(O)c2ccccc21	-5%	?	?	?	-24	-6%
CCOC(=O)c1ccc(NC(=S)N2CCSC2c2ccc(Br)cc2)cc1 (stereo not given)	-6%	-9%	?	-13%	-61*	2%
CN(C)/C=C/C(=O)c1ccc2noc(-c3ccccc3)c2c1	3%	-15%	?	-28%	-63*	-6%
Cc1ccc(NC(=O)CNc2cccc(S(=O)(=O)N3CCCC3)c2)cc1F	nt	-21%	?	-15%	-18	-5%
CCc1ccc(Sc2cc(C(=O)NCCCN3CCCC(C)C3)c3ccccc3n2)cc1 (stereo not given)	nt	-11%	nt	-5%	-61*	5%
CCOC(=O)c1c(S(=O)(=O)N2CCCC(C(=O)Nc3ccc(C)cc3C)C2)c(C)n(CC)c1C (stereo not given)	nt	-6%	nt	-16%	-9	0%
O=c1[nH]c(-c2ccccc2)ncc1OCc1ccccc1	nt	3%	18%	-6%	-63*	14%
O=C(Nc1cccc(Cl)c1)Nc1nnc(-c2ccncc2)s1	-5%	?	?	-28%	-98*	?
COc1ccc(-c2cc3ccccc3n2CC(O)CN2CCCCC2)cc1 (stereo not given)	?	nt	-8%	nt	-81*	-33%
CCCc1cc(=O)[nH]c(SCC(=O)NCC2COc3ccccc3O2)n1 (stereo not given)	nt	nt	22%	nt	5	-17%
CC(O)(c1ccc(F)c(F)c1)c1nc(/C=C/c2ccc(C(F)(F)F)cc2)cs1 (stereo not given)	nt	-3%	nt	-6%	-20	-17%
Nc1cc(=O)[nH]c2ncnn12	nt	-1%	4%	-8%	14	-10%
C=CCc1ccccc1OCC(=O)NNC(=S)NCc1ccccc1	nt	-15%	15%	i	-16	-21%
O=C(COc1ccccc1Cl)Nc1nc2c(s1)CCCC2	nt	9%	nt	20%	-25	39%
N#CCCN(C(=O)COC(=O)c1cccc(S(=O)(=O)N2CCCC2)c1)c1ccc(F)cc1	-10%	-19%	nt	-4%	-75*	-7%
COc1ccc(N2CCN(C(=O)c3cc4c(C)nc5ccccc5c4o3)CC2)cc1	-2%	nt	?	nt	-100*	?
CCOC(=O)c1cccc(NC(=O)c2cc(S(=O)(=O)N3CCCC3)cn2C)c1	nt	-7%	nt	-7%	7	10%
O=S(=O)(NCC(c1ccco1)N1CCN(c2ccc(F)cc2)CC1)c1cc(F)ccc1F (stereo not given)	nt	-13%	nt	-2%	-4	?
COC(=O)c1cc(NC(=O)c2ccc(-c3ccc(Cl)cc3Cl)o2)cc(C(=O)OC)c1	nt	-6%	nt	-11%	-7	-22%
Cc1c(C(=O)Nc2ccc3c(c2)OCO3)sc2nc(-c3ccccc3)cn12	9%	-23%	4µM*	-29%	-37	-30%
O=C(Cn1cnc2cc([N+](=O)[O-])ccc2c1=O)N1CCN(S(=O)(=O)c2ccccc2)CC1	nt	2%	-15%	i	3	-25%

High-throughput results: PubChem BioAssay, National Center for Advancing Translational Sciences (NCATS)
